# Experimental data taken from PubChem BioAssay (EPA / NIEHS).
# Calls of active or inactive are those of the source. The calls were made as follows: active = hit-call score of the fitted dose curve at least 0.9, where 1 is the maximum; inactive = score below 0.9.
# Key:
# Details in all cases: mRNA level, 48 h; actives raise or lower the signal
# [1] = read-out: Ezrin (EZR), EZR (gene 7430); test: LTEA_HepaRG_EZR: Life Technologies and Expression Analysis (LTEA) Assay for Ezrin (EZR) using HepaRG (AID 2283491)
# Procedure, shortened: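 Gain or loss of EZR mRNA is scored relative to 0.5% DMSO in human HepaRG cultures treated 48 h with test chemicals in duplicate, eight half-log concentrations from 100 uM.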
# [2] = read-out: Cytochrome P450 3A7 (Homo sapiens) (UniProt P24462); test: LTEA_HepaRG_CYP3A7: Life Technologies and Expression Analysis (LTEA) Assay for CYP3A7 using HepaRG (AID 2283492)
# Procedure, shortened: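 Differentiated HepaRG cells in serum-free induction medium exposed 48 h in duplicate to 8-point half-log series from 100 uM top in 0.5% DMSO. CYP3A7 mRNA by qRT-PCR, normalized to ACTB/GAPDH/POLR2A, bidirectional fit versus DMSO.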
# [3] = read-out: CYP3A5 (gene 1577); test: LTEA_HepaRG_CYP3A5: Life Technologies and Expression Analysis (LTEA) Assay for CYP3A5 using HepaRG (AID 2283493)
# Procedure, shortened: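 Human HepaRG hepatic cells receive 48 h chemical treatment at eight concentrations (half-log steps from 100 uM) in 0.5% DMSO. Expression of CYP3A5 is quantified by Fluidigm qRT-PCR and normalized to three reference genes.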
# [4] = read-out: Fatty Acid-Binding Protein 1 (FABP1), FABP1 (gene 2168); test: LTEA_HepaRG_FABP1: Life Technologies and Expression Analysis (LTEA) Assay for Fatty Acid-Binding Protein 1 (FABP1) using HepaRG (AID 2283494)
# Procedure, shortened: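 FABP1 expression by TaqMan qRT-PCR, normalised to three housekeeping genes, in HepaRG cells after 48 h chemical treatment. Eight-point half-log series topping at 100 uM in 0.5% DMSO, duplicates; gain or loss fitted relative to vehicle.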
# [5] = read-out: Cytochrome P450 4A22 (Homo sapiens) (UniProt Q5TCH4); test: LTEA_HepaRG_CYP4A22: Life Technologies and Expression Analysis (LTEA) Assay for Cytochrome P450 4A22 (CYP4A22) using HepaRG (AID 2283495)
# Procedure, shortened: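 Differentiated HepaRG cells in serum-free induction medium exposed 48 h in duplicate to eight half-log concentrations up to 100 uM in 0.5% DMSO. CYP4A22 mRNA quantified by TaqMan qRT-PCR, normalized to ACTB, GAPDH and POLR2A; bidirectional fit versus DMSO.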
# [6] = read-out: Cytochrome P450 7A1 (Homo sapiens) (UniProt P22680); test: LTEA_HepaRG_CYP7A1: Life Technologies and Expression Analysis (LTEA) Assay for Cytochrome P450 7A1 (CYP7A1) using HepaRG (AID 2283496)
# Procedure, shortened: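 HepaRG, 48 h exposure, 8-pt half-log series from 100 uM, 0.5% DMSO vehicle, duplicates. Readout: TaqMan qRT-PCR mRNA vs three housekeeping genes; bidirectional curve fit against DMSO baseline.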
# [7] = read-out: Glutathione S-Transferase (GSTA2), GSTA2 (gene 2939); test: LTEA_HepaRG_GSTA2: Life Technologies and Expression Analysis (LTEA) Assay for Glutathione S-Transferase (GSTA2) using HepaRG (AID 2283497)
# Procedure, shortened: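 GSTA2 transcript levels came from Fluidigm TaqMan qRT-PCR normalized to three housekeeping genes, fitted in both directions against DMSO. HepaRG cultures received chemicals for 48 h in serum-free induction medium (0.5% DMSO), 8 half-log concentrations up to 100 uM, duplicate.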
# [8] = read-out: Glutamate-cysteine ligase catalytic (GCLC), GCLC (gene 2729); test: LTEA_HepaRG_GCLC: Life Technologies and Expression Analysis (LTEA) Assay for Glutamate-cysteine ligase catalytic (GCLC) using HepaRG (AID 2283498)
# Procedure, shortened: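 Expression by TaqMan qRT-PCR, normalized to three housekeeping genes (ACTB, GAPDH, POLR2A), with up- or down-regulation fitted against DMSO. HepaRG cells dosed in duplicate for 48 h with 8 half-log concentrations up to 100 uM, vehicle 0.5% DMSO.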
# [9] = read-out: Glutamate-cysteine ligase regulatory (GCLM), GCLM (gene 2730); test: LTEA_HepaRG_GCLM: Life Technologies and Expression Analysis (LTEA) Assay for Glutamate-cysteine ligase regulatory (GCLM) using HepaRG (AID 2283500)
# Procedure, shortened: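 Endpoint is GCLM transcript level by qRT-PCR, normalized to three housekeeping genes, after 48 h chemical exposure of human HepaRG cells (0.5% DMSO vehicle, top 100 uM, half-log dilutions). Fitting was bidirectional relative to DMSO.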
# [10] = read-out: Glutathione S-transferase M3 (GSTM3), GSTM3 (gene 2947); test: LTEA_HepaRG_GSTM3: Life Technologies and Expression Analysis (LTEA) Assay for Glutathione S-transferase M3 (GSTM3) using HepaRG (AID 2283501)
# Procedure, shortened: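 Differentiated human HepaRG cells were exposed in duplicate for 48 h in serum-free induction medium, 8 points from 100 uM top in half-log steps, 0.5% DMSO. GSTM3 mRNA was measured by TaqMan qRT-PCR, normalized to ACTB, GAPDH and POLR2A; bidirectional fit versus DMSO.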
# [11] = read-out: Hypoxia-inducible factor 1-alpha (Homo sapiens) (UniProt Q16665); test: LTEA_HepaRG_HIF1A: Life Technologies and Expression Analysis (LTEA) Assay for Hypoxia-inducible factor 1 (HIF1A) Trancription factor using HepaRG (AID 2283503)
# Procedure, shortened: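 HIF1A transcript level read by qRT-PCR (ACTB, GAPDH, POLR2A normalization) after 48 h chemical exposure of HepaRG cultures. Eight half-log concentrations, top 100 uM, 0.5% DMSO vehicle, duplicates; bidirectional curve fit against DMSO baseline.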
# [12] = read-out: 3-Hydroxy-3-Methylglutaryl-CoA Synthase 2 (HMGCS2), HMGCS2 (gene 3158); test: LTEA_HepaRG_HMGCS2: Life Technologies and Expression Analysis (LTEA) Assay for 3-Hydroxy-3-Methylglutaryl-CoA Synthase 2 (HMGCS2) using HepaRG (AID 2283504)
# Procedure, shortened: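 Human HepaRG cells in serum-free induction medium were exposed in duplicate for 48 h to 8-point half-log series from 100 uM top in 0.5% DMSO. HMGCS2 mRNA measured by TaqMan qRT-PCR, normalised to ACTB, GAPDH, POLR2A; bidirectional fit versus DMSO.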
# [13] = read-out: HGF (gene 3082); test: LTEA_HepaRG_HGF: Life Technologies and Expression Analysis (LTEA) Assay for Hepatocyte Growth Facto (HGF) using HepaRG (AID 2283505)
# Procedure, shortened: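 Differentiated HepaRG cells in serum-free induction medium exposed 48 h in duplicate, 8 half-log concentrations from 100 uM in 0.5% DMSO. HGF mRNA by qRT-PCR, normalised to ACTB, GAPDH, POLR2A; bidirectional fitting.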
# [14] = read-out: Insulin Like Growth Factor 1 (IGF1), IGF1 (gene 3479); test: LTEA_HepaRG_IGF1: Life Technologies and Expression Analysis (LTEA) Assay for Insulin Like Growth Factor 1 (IGF1) using HepaRG (AID 2283506)
# Procedure, shortened: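 Cells are thawed, plated and cultured 48 h, then exposed in duplicate to chemical (highest 100 uM, half-log steps, 0.5% DMSO) for another 48 h. Total RNA is analysed by Fluidigm qRT-PCR for IGF1 expression relative to vehicle.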
# [15] = read-out: Intercellular Adhesion Molecule 1 (ICAM1), ICAM1 (gene 3383); test: LTEA_HepaRG_ICAM1: Life Technologies and Expression Analysis (LTEA) Assay for Intercellular Adhesion Molecule 1 (ICAM1) using HepaRG (AID 2283507)
# Procedure, shortened: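 Differentiated human HepaRG cells in serum-free induction medium exposed 48 h in duplicate to 8 half-log concentrations (top 100 uM, 0.5% DMSO). ICAM1 mRNA quantified by TaqMan qRT-PCR, normalized to ACTB, GAPDH and POLR2A; bidirectional fitting versus DMSO.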
# [16] = read-out: Insulin-like growth factor-binding protein 1 (IGFBP1), IGFBP1 (gene 3484); test: LTEA_HepaRG_IGFBP1: Life Technologies and Expression Analysis (LTEA) Assay for Insulin-like growth factor-binding protein 1 (IGFBP1) using HepaRG (AID 2283508)
# Procedure, shortened: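 HepaRG cells, plated 48 h then switched to serum-free induction medium, exposed in duplicate for 48 h to 8-point half-log series from 100 uM in 0.5% DMSO. mRNA measured by qRT-PCR, normalized to ACTB/GAPDH/POLR2A; bidirectional fit versus DMSO.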
# [17] = read-out: Interleukin 6 Receptor (IL6R), IL6R (gene 3570); test: LTEA_HepaRG_IL6R: Life Technologies and Expression Analysis (LTEA) Assay for Interleukin 6 Receptor (IL6R) using HepaRG (AID 2283510)
# Procedure, shortened: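 Cells were thawed, plated and cultured 48 h, then medium was changed to serum-free induction medium. Chemicals were added in duplicate (100 uM top, half-log steps, 0.5% DMSO) for 48 h. Lysates were analyzed by qRT-PCR for IL6R expression.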
# [18] = read-out: growth arrest and DNA damage 45 (GADD45G), GADD45G (gene 10912); test: LTEA_HepaRG_GADD45G: Life Technologies and Expression Analysis (LTEA) Assay for growth arrest and DNA damage 45 (GADD45G) using HepaRG (AID 2283499)
# Procedure, shortened: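 Differentiated human HepaRG cells, 48 h post-plating, exposed 48 h in serum-free induction medium to 8 half-log concentrations (top 100 uM, 0.5% DMSO) in duplicate. GADD45G mRNA measured by Fluidigm TaqMan qRT-PCR, normalized to ACTB, GAPDH, POLR2A; bidirectional fit versus DMSO.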
# [19] = read-out: Interleukin 6 (IL6), IL6 (gene 3569); test: LTEA_HepaRG_IL6: Life Technologies and Expression Analysis (LTEA) Assay for Interleukin 6 (IL6) using HepaRG (AID 2283509)
# Procedure, shortened: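 Transcript levels, normalized to three housekeeping genes, were quantified by qRT-PCR after 48 h chemical treatment of HepaRG cells. Eight-point half-log series from 100 uM in 0.5% DMSO, duplicates. Fitted both directions against DMSO baseline.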
# [20] = read-out: Heat shock 70 kDa protein 1 (HSPA1A), gene 3303; test: LTEA_HepaRG_HSPA1A: Life Technologies and Expression Analysis (LTEA) Assay for Heat shock 70 kDa protein 1 (HSPA1A) using HepaRG (AID 2283502)
# Procedure, shortened: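 Cells were plated and cultured for 48 h, then switched to serum-free induction medium. Chemicals were added at eight half-log concentrations up to 100 uM for 48 h. RNA was then isolated and HSPA1A measured by qRT-PCR with bidirectional curve fitting against DMSO.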
# Hypoxia-inducible factor 1-alpha (Homo sapiens), sequence (Q16665 whole entry, looked up): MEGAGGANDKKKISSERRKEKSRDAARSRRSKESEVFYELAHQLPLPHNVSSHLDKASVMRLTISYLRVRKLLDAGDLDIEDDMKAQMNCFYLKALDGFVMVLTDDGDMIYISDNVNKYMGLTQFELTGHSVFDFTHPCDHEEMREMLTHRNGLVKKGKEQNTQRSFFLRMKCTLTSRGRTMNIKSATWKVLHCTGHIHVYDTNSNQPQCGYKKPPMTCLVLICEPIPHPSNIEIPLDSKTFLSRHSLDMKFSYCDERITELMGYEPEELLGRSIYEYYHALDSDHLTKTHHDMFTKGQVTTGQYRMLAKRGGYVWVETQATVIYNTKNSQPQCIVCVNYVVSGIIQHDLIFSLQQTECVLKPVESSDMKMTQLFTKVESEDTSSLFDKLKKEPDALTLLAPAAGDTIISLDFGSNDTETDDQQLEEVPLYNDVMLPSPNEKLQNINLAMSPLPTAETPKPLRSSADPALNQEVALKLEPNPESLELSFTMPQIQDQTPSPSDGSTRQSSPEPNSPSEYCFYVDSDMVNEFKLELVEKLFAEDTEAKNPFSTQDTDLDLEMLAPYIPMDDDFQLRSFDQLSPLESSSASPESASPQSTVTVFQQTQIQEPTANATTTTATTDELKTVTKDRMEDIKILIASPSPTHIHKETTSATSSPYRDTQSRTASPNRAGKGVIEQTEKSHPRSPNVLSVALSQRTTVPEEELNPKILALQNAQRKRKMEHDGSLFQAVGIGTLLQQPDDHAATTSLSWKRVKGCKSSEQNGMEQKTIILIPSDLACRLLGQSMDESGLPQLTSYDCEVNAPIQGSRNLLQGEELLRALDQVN
# Cytochrome P450 3A7 (Homo sapiens), sequence (P24462 whole entry, looked up): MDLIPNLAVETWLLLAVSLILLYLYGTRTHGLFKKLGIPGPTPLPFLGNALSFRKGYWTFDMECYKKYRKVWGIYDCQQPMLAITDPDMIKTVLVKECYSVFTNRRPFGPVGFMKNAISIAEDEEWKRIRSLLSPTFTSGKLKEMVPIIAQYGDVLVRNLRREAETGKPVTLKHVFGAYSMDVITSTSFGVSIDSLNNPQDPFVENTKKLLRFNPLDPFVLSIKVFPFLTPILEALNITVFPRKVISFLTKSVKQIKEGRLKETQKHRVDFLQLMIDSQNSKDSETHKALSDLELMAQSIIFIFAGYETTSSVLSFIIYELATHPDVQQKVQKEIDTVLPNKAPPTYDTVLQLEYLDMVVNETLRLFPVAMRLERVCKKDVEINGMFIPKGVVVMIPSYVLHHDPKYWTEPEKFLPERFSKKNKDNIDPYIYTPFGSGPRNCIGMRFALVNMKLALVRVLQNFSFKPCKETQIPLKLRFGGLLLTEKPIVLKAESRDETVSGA
compound,measurement,setting,value
COCC(=O)N(c1c(C)cccc1C)C(C)C(=O)OC (centres undefined),outcome,[1],inactive
same,outcome,[2],inactive
same,outcome,[3],inactive
same,AC50,[4],31.7 µM (active)
same,outcome,[5],inactive
same,outcome,[6],inactive
same,outcome,[7],inactive
same,outcome,[8],inactive
same,outcome,[9],inactive
same,outcome,[10],inactive
same,outcome,[11],inactive
same,outcome,[12],inactive
same,outcome,[13],inactive
same,outcome,[14],inactive
same,outcome,[15],inactive
same,outcome,[16],inactive
same,outcome,[17],inactive
CC1(C)CCC(=Cc2ccc(Cl)cc2)C1(O)Cn1cncn1 (centres undefined),outcome,[1],inactive
same,outcome,[3],inactive
same,AC50,[4],4.41 µM (active)
same,AC50,[5],14.6 µM (active)
same,AC50,[6],4.96 µM (active)
same,outcome,[7],inactive
same,outcome,[8],inactive
same,outcome,[18],inactive
same,outcome,[9],inactive
same,outcome,[10],inactive
same,outcome,[11],inactive
same,outcome,[12],inactive
same,outcome,[13],inactive
same,AC50,[14],25 µM (active)
same,outcome,[15],inactive
same,outcome,[16],inactive
same,outcome,[19],inactive
same,outcome,[17],inactive
CCN(CC)C(=O)C(C)Oc1cccc2ccccc12 (centres undefined),outcome,[1],inactive
same,AC50,[2],80.2 µM (active)
same,outcome,[3],inactive
same,AC50,[4],70.4 µM (active)
same,AC50,[5],78.3 µM (active)
same,AC50,[6],35.5 µM (active)
same,outcome,[7],inactive
same,outcome,[18],inactive
same,outcome,[9],inactive
same,outcome,[10],inactive
same,outcome,[20],inactive
same,outcome,[11],inactive
same,AC50,[12],76.9 µM (active)
same,AC50,[14],66.3 µM (active)
same,outcome,[15],inactive
same,outcome,[16],inactive
same,AC50,[17],20.3 µM (active)
CCCC(=NOCC)C1=C(O)CC(CC(C)SCC)CC1=O (centres undefined),outcome,[1],inactive
same,outcome,[2],inactive
same,outcome,[3],inactive
same,outcome,[4],inactive
same,outcome,[5],inactive
same,outcome,[6],inactive
same,outcome,[7],inactive
same,outcome,[8],inactive
same,outcome,[18],inactive
same,outcome,[9],inactive
same,outcome,[10],inactive
same,outcome,[11],inactive
same,outcome,[12],inactive
same,outcome,[14],inactive
same,outcome,[15],inactive
same,outcome,[16],inactive
same,outcome,[17],inactive
